SIRT5 block – inhibitors of human sirtuin-5 desuccinylase; Q9NXA8; Purified SirT5, succinyl-peptide AMC, trypsin-coupled fluorescence; inhibition, % at 15 µM; 330,000 compounds, 1.1% hits; AID 652115; in the data active = inhibition above about 15%; inconclusive = no clear call, values can overlap the other calls
Target sequence (Q9NXA8 whole entry, looked up): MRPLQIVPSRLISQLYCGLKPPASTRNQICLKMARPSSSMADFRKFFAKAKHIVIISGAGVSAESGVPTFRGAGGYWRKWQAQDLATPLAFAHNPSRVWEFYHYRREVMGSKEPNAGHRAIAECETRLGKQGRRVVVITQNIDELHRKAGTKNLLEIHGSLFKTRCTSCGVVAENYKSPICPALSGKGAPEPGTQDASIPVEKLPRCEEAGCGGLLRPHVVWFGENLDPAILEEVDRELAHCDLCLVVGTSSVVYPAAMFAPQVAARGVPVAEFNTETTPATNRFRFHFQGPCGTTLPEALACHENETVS
PGC1a acetyl inh – PGC1a acetylation modulation, inhibitor mode. U2OS PGC1a acetylation, AlphaScreen anti-acetyl-lysine; with virally co-expressed GCN5 acetyltransferase. inhibition, % at 15.6 µM. 350,000 compounds, 0.17% hits. AID 651687;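 active = every replicate shows inhibition of at least 40%; inconclusive = mean inhibition at least 40% but some replicate below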
rRNA inh HTS – inhibitors of bacterial rRNA selective over humanized ribosomes | 350,000 compounds, 1.6% hits | AID 720706 | E. coli WT GFP vs humanized-ribosome RFP mutants, fluorescence, 24 h; hits give low values; DMSO median 0, no signal -100 | GFP signal change (wild-type ribosome), % (test concentration not listed);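 active = significant combined selectivity score with lowered wild-type GFP, culture density cut under 30%, mutant RFP and density less affected; inactive = any of these conditions unmet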
PAX8 inh HTS – lowers PAX8-driven luciferase in RMG-I cells; RMG-I TPO-luciferase reporter, SteadyGlo, 24 h; inhibition, % at 12.6 µM; 360,000 compounds, 1.2% hits; AID 652154;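 active = mean replicate inhibition at least 60% with every replicate also reaching 60%; inconclusive = only one of the two criteria is met; inactive = mean below 60% and not all replicates reaching 60%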;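 also: luciferase light reporting Pax8 driven TPO promoter activity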
LGR2 antag – Drosophila LGR2 receptor signaling inhibition; inhibition, % at 9.99 µM; 380,000 compounds, 0.35% hits; HEK293 LGR2, CRE-luciferase, bursicon-stimulated, 4 h;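 active = drop in luminescence signal, shown as inhibition above about 50% in the replicate tests, limit read from the data, passing the limit was not always enough; inconclusive = probably only some replicates passing the limit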;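 also: agonist challenge used bursicon conditioned medium at about half maximal strength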
EWS-Fli inh – inhibitors of EWS/Fli oncoprotein transcriptional activity; A673 NR0B1-luciferase reporter, viability-normalised; inhibition, % at 12.6 µM; 350,000 compounds, 0.67% hits;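 active = mean inhibition of at least 50% after viability correction, with every replicate also passing that limit; inconclusive = mean reaches 50% but only one of two replicates passes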;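 also: firefly luciferase signal divided by Alamar Blue viability fluorescence both relative to DMSO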
Each line names hits and unclear results; the compound was inactive in the other large screens. In the library only some 3.4% were active in any assay of this set; here they are far more common.

C[C@H]1CN([C@@H](C)CO)S(=O)(=O)c2ccc(-c3ccccc3)cc2O[C@H]1CN(C)C(=O)C1CCCCC1	none (no result: PAX8 inh HTS)
C[C@@H]1CN(C)C(=O)c2ccccc2O[C@H]1CN(C)C	none (no result: SIRT5 block, PGC1a acetyl inh, PAX8 inh HTS, LGR2 antag, EWS-Fli inh)
COc1cc(CN2CCN(C(c3ccccc3)c3ccccc3)CC2)cc(OC)c1OC	none (no result: PGC1a acetyl inh)
Cc1oc2c(CN3CCCCC3)c(O)ccc2c(=O)c1-c1ccc(Br)cc1	none (no result: PGC1a acetyl inh)
Cc1ccc(-c2nc(C#N)c(NCC3CCCO3)o2)cc1 (stereo not drawn)	rRNA inh HTS -24
Cc1c(C(=O)OCC(=O)N(C)c2ccccc2)oc2ccccc12	rRNA inh HTS -28.1 (no result: PGC1a acetyl inh)
O=C(CSc1cccc[n+]1[O-])Nc1cc(S(=O)(=O)N2CCOCC2)ccc1N1CCOCC1	PAX8 inh HTS 87 (no result: PGC1a acetyl inh)
O=C(Nc1ccccc1F)N1CC(=O)N2[C@H](C1)[C@@H](c1ccc(-c3ccc(F)cc3)cc1)[C@@H]2CO	none (no result: SIRT5 block, PGC1a acetyl inh, PAX8 inh HTS, LGR2 antag, EWS-Fli inh)
COc1ccc(/C=N/NC(=O)c2ccncc2)cc1Cn1nc([N+](=O)[O-])c(Br)c1C	SIRT5 block 20
Cc1cc(C)c(C#N)c(SCc2nnc(-c3ccccc3)o2)n1	LGR2 antag 77, EWS-Fli inh 78
C[C@@H]1CN([C@@H](C)CO)C(=O)c2cc(-c3cncnc3)cnc2O[C@H]1CN(C)C(=O)Nc1ccc2c(c1)OCO2	none (no result: PAX8 inh HTS)
COc1ccc2c3c([nH]c2c1)[C@H](CO)N(C)CC31CN(C(=O)Nc2c(C)noc2C)C1	none (no result: SIRT5 block, PGC1a acetyl inh, PAX8 inh HTS, LGR2 antag, EWS-Fli inh)
O=C(Nc1cc(F)ccc1F)N1CCCCN2[C@H](CO)[C@H](c3ccc(-c4ccccc4)cc3)[C@H]2C1	SIRT5 block 28.8 (no result: EWS-Fli inh)
CCc1ccc(/C=C2\SC(=S)N(CCCC(=O)N(CCO)c3ccccc3)C2=O)cc1	PAX8 inh HTS 94, EWS-Fli inh 54 (no result: SIRT5 block)
O=C(C[C@H]1C=C[C@@H](NC(=O)CC2CC2)[C@H](CO)O1)NCc1ccccc1	none (no result: PGC1a acetyl inh, PAX8 inh HTS)
O=C(C[C@@H]1C[C@@H]2c3cc(NS(=O)(=O)c4ccc(F)cc4)ccc3O[C@@H]2[C@@H](CO)O1)NCc1ccccc1	none (no result: SIRT5 block)
CCOC(=O)CCCCCC(=O)Nc1ccc2c(c1)C(=O)N([C@@H](C)CO)C[C@H](C)[C@H](CN(C)S(C)(=O)=O)O2	none (no result: SIRT5 block, PGC1a acetyl inh, PAX8 inh HTS, LGR2 antag, EWS-Fli inh)
C[C@@H]1CN([C@@H](C)CO)C(=O)c2ccccc2-c2ccccc2CO[C@@H]1CN(C)Cc1cccc2c1OCCCO2	none (no result: SIRT5 block)
Cc1ccc(N=Nc2cc(C)ccc2N)cc1	rRNA inh HTS -52.8, LGR2 antag 67.8
COc1ccccc1NC(=O)N1CCCCN2[C@@H](CO)[C@H](c3ccc(C#CC4CCCC4)cc3)[C@@H]2C1	SIRT5 block 16.9
Cc1ccc(S(=O)(=O)NC(=O)C2(C)CCN2C(=O)Cc2ccc(-c3ccccc3)cc2)cc1 (stereo not drawn)	rRNA inh HTS -33.6
CCN1[C@@H]2c3ccc(-c4ccccc4OC)c(=O)n3C[C@H]1[C@H](CO)[C@H]2C(=O)N[C@@H](C)c1ccccc1	none (no result: PGC1a acetyl inh, PAX8 inh HTS)
Cc1noc(C)c1NC(=O)Nc1ccc2c(c1)CC(=O)N([C@H](C)CO)C[C@H](C)[C@H](CN(C)C(=O)Nc1c(C)noc1C)O2	none
COC(=O)c1ccccc1NC(=O)c1ccc2c(c1)CC(C)O2 (stereo not drawn)	rRNA inh HTS -29 (no result: PGC1a acetyl inh)
COCC#Cc1ccc2c(c1)O[C@@H](CN(C)C(=O)CC1CC1)[C@@H](C)CN([C@@H](C)CO)S2(=O)=O	none (no result: PAX8 inh HTS)
Cc1csc(-c2nc3ccccc3n2C(C)c2nc3ccccc3[nH]2)c1 (stereo not drawn)	rRNA inh HTS -30 (no result: PGC1a acetyl inh)
CCCCOP(=O)(c1ccc(N(C)C)cc1)C(O)c1ccc(OC)cc1 (stereo not drawn)	PGC1a acetyl inh 82.0
Cc1noc(C)c1S(=O)(=O)Nc1ccc2c(c1)C(=O)N([C@@H](C)CO)C[C@@H](C)[C@H](CN(C)C(=O)CCC(F)(F)F)OCCCC[C@H](C)O2	none
Cc1ccc(OCC(O)CNC2CCCC2)c(C)c1 (stereo not drawn)	none (no result: PGC1a acetyl inh)
COc1ccc(S(=O)(=O)N(CC(=O)NC2CCCC2)c2ccccc2OC)cc1	rRNA inh HTS -28.8 (no result: PGC1a acetyl inh)
CCn1nnc2cc(C(=O)O)ccc21	none
